KB-3-1 tox: qHTS assay for MDR1-selective chemotherapeutics: Primary screen using the parental adenocarcinoma cell KB-3-1; Potency, µM (titrated, usually from 46.1 µM), most hits filed as cytotoxic; actives 1.4% (n = 400,000); KB-3-1 viability, CellTiter-Glo ATP luminescence, 72 h; further: nearly all actives have a fitted effect of over 60% in size
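Cytotoxicity in the drug-sensitive parental line KB-3-1 was scored as loss of CellTiter-Glo luminescence following 72 h incubation with compound. Values come from curve fitting of normalized concentration-response data.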
DT40 TDP1 no CPT: qHTS for Inhibitors of human tyrosyl-DNA phosphodiesterase 1 (TDP1): qHTS in cells in absence of CPT. DT40 Tdp1-/- hTDP1 cells, no CPT, ATP luminescence, 48 h. Potency, µM (series often up to 46.2 µM), hits mostly inhibitors. actives 15% (n = 420,000); further: nearly all actives have a fitted effect of over 55% in size
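A cellular qHTS used chicken DT40 cells lacking endogenous Tdp1 but carrying stably transfected human TDP1. Compounds were applied without camptothecin, and cell growth kinetics were judged by ATP-dependent luminescence after ≥48 hr.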
HT1080 IDH1KD tx: qHTS for induction of synthetic lethality in tumor cells producing 2HG: qHTS for the HT-1080-IDH1KD cell line | AID 686971, 2013 | actives 2% (n = 360,000) | HT-1080 IDH1 knockdown viability, ATP luminescence, 48 h | Potency, µM (series often up to 46.1 µM), most hits filed as cytotoxic
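CellTiter-Glo luminescence after 48 h compound exposure at 37 degrees C of IDH1-knockdown HT-1080 cells in 5% FBS RPMI. %Activity scaled between DMSO wells and cell-free media wells, with curves fitted and assigned curve classes.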
DT40 TDP1 CPT: qHTS for Inhibitors of human tyrosyl-DNA phosphodiesterase 1 (TDP1): qHTS in cells in presence of CPT; chicken DT40 Tdp1-/-;hTDP1 cells + 20 nM CPT, ATP luminescence, 48 h; AID 686979, 2013; Potency, µM (series often up to 46.2 µM), actives largely listed as inhibitors; actives 12% (n = 420,000); further: nearly all actives have a fitted effect of over 55% in size
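Chicken DT40 Tdp1-/- cells stably complemented with human TDP1 were seeded at 400 cells/well in medium containing 20 nM camptothecin, exposed to pin-transferred compounds, and grown at 37 °C for at least 48 hr. Viability was read as ATP luminescence.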
HT1080-NT tox: qHTS for induction of synthetic lethality in tumor cells producing 2HG: qHTS for the HT-1080-NT fibrosarcoma cell line. Potency, µM (series often up to 46.1 µM), usual class: cytotoxic. actives 1.6% (n = 360,000). HT-1080-NT fibrosarcoma viability, CellTiter-Glo ATP luminescence, 48 h;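 further: NT is the 2HG producing partner of a matched IDH1 knockdown line; nearly all actives have a fitted effect of over 55% in size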
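Read-out is CellTiter-Glo luminescence after 10 minutes at room temperature, following 48 hours' compound treatment of HT-1080-NT cells (750 cells/well, RPMI, 5% FBS, 37 degrees C).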
KB-V1 MDR tox: qHTS assay for MDR1-selective chemotherapeutics: Primary screen using the drug-selected MDR subline cells KB-V1 | KB-V1 MDR cells viability, CellTiter-Glo, 72 h | Potency, µM (highest dose often 46.1 µM), usual class: cytotoxic | actives 3.4% (n = 400,000); further: nearly all actives have a fitted effect of over 60% in size
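KB-V1 MDR subline cells in DMEM (phenol-red free, 10% FBS) exposed to compounds in qHTS concentration series for 72 h at 37 degrees C. Viability read by CellTiter-Glo luminescence; concentration-effect curves fitted after normalization and correction.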
Of the large screens only hits and unclear results are named; the others gave an inactive call. Hits are enriched below; roughly 19% of the tested compounds scored in any of these assays. The call rests on the fitted dose curve; in most records, active means well fitted curve in the direction sought with a large enough effect; inconclusive means small, poorly fitted or top-dose-only effect, or another doubt; inactive means no such curve, though single readings can be large; an effect the other way counts as inactive or inconclusive.

CCCCN(C)C(=O)c1ccc2c(c1)S(=O)(=O)c1ccccc1C2=O	none
Cc1onc(-c2ccccc2)c1C(=O)NC(=S)NNC(=O)c1ccco1	KB-3-1 tox inconclusive, DT40 TDP1 no CPT 16.4µM, HT1080 IDH1KD tx inconclusive, DT40 TDP1 CPT inconclusive, KB-V1 MDR tox inconclusive
O=C(NCC1CC1)c1onc(CSc2nc3ccccc3[nH]2)c1C(=O)NCC1CC1	DT40 TDP1 no CPT inconclusive, DT40 TDP1 CPT 20.6µM
CC(C)(C)n1nc2c(c1NC(=O)Cc1ccccc1)CS(=O)(=O)C2	none
Cc1ccc(/C=N/N2CCN(c3ccccn3)CC2)cc1	none
COc1cc(/C=N/NC(=S)NCCN2CCOCC2)cc(OC)c1OC	DT40 TDP1 no CPT inconclusive
CCc1nnc(NC(=O)c2ccc(S(=O)(=O)N(CC(C)C)CC(C)C)cc2)o1	KB-3-1 tox inconclusive, DT40 TDP1 no CPT 18µM, HT1080 IDH1KD tx inconclusive, DT40 TDP1 CPT 21µM, HT1080-NT tox inconclusive, KB-V1 MDR tox inconclusive
COC(=O)CSC1=C(C#N)C(c2cccc(OC)c2)CC(=O)N1 (centres undefined)	KB-3-1 tox inconclusive, DT40 TDP1 no CPT inconclusive, DT40 TDP1 CPT inconclusive, KB-V1 MDR tox inconclusive
COC(=O)CCCC1=CC2=C(c3ccccc3)C(=O)C(C)(OC(=O)C3CCCC3)C(=O)C2=CN1C1CCCC1 (centres undefined)	DT40 TDP1 no CPT 16.4µM, DT40 TDP1 CPT inconclusive
COc1ccc2[nH]c(=O)c(CN(Cc3nnnn3Cc3ccco3)C3CCCCC3)cc2c1	KB-3-1 tox inconclusive, DT40 TDP1 no CPT 16.4µM, DT40 TDP1 CPT inconclusive
CC(=O)Nc1ccccc1NC(=O)c1ccc(C)c(C)c1	none
CS(=O)(=O)c1cc([N+](=O)[O-])c(Sc2nc3ccccc3[nH]2)c([N+](=O)[O-])c1	DT40 TDP1 no CPT 4.6µM, HT1080 IDH1KD tx 10µM, DT40 TDP1 CPT 2.9µM, HT1080-NT tox 11µM
Cc1ccc(O)c(NC(=S)NC(=O)/C=C/c2ccco2)c1	KB-3-1 tox 10µM, DT40 TDP1 no CPT 6.5µM, DT40 TDP1 CPT 7.3µM, KB-V1 MDR tox inconclusive
COc1cccc(C(=O)NCC(c2ccc3c(c2)OCO3)N2CCOCC2)c1 (centres undefined)	none (no result: HT1080 IDH1KD tx, HT1080-NT tox)
Cc1ccc2[nH]c(=O)c(CN(Cc3nnnn3C3CCCC3)C3CCCCC3)cc2c1	none
O=C(NCCc1csc2nc(-c3ccc(F)cc3)nn12)c1cccc(C(F)(F)F)c1	DT40 TDP1 no CPT inconclusive, DT40 TDP1 CPT inconclusive (no result: HT1080 IDH1KD tx, HT1080-NT tox)
COCCCNC(=O)c1csc([C@H]2C[C@H](O)[C@@H](CO)O2)n1	none
N=c1n(CCCOc2ccc(Br)cc2)c2ccccc2n1CC(N)=O	DT40 TDP1 no CPT 16µM, HT1080 IDH1KD tx inconclusive, DT40 TDP1 CPT 18µM, HT1080-NT tox inconclusive
O=C(/C=C/c1cn(CC(O)CN2CCCCCC2)c2ccccc12)c1cccs1 (centres undefined)	KB-3-1 tox inconclusive, DT40 TDP1 no CPT inconclusive, HT1080 IDH1KD tx 21µM, DT40 TDP1 CPT inconclusive, HT1080-NT tox 18µM, KB-V1 MDR tox inconclusive
CSc1ccc(Cn2c(C)c(C(=O)NCc3ccc(Cl)c(Cl)c3)sc2=O)cc1	KB-3-1 tox 15µM, DT40 TDP1 no CPT inconclusive, DT40 TDP1 CPT inconclusive, KB-V1 MDR tox 16µM
CC(C)(C)NC(=O)C(c1ccnc2ccccc12)n1c(=O)c(-c2ccccc2)nc2ccccc21 (centres undefined)	none
Cc1ccc2nc(-c3ccc(NC(=O)c4ccccc4S(C)(=O)=O)cc3)sc2c1	DT40 TDP1 no CPT 8.2µM, DT40 TDP1 CPT inconclusive (no result: HT1080 IDH1KD tx, HT1080-NT tox)
Cc1cc(C)nc(SCC(=O)N/N=C/C=C/c2ccccc2)n1	DT40 TDP1 no CPT inconclusive, DT40 TDP1 CPT inconclusive
N#CCC(=O)Nc1ccc(C(=O)OCC(=O)NC2CCCc3ccccc32)cc1 (centres undefined)	none
Cc1c(Cl)cccc1-n1nc(C)c2c(C)cc(=O)n(CC(=O)N3CCCc4ccccc43)c21	DT40 TDP1 no CPT 4.6µM, DT40 TDP1 CPT 15µM (no result: HT1080 IDH1KD tx, HT1080-NT tox)
O=C(N/N=C/c1ccc([N+](=O)[O-])s1)c1ccncc1	DT40 TDP1 no CPT 6.51µM, HT1080 IDH1KD tx inconclusive, DT40 TDP1 CPT 6.51µM
CC(=O)Nc1cccc(NC(=O)CSc2nc(=O)n3cccc(C)c3n2)c1	none
COc1ccc(-c2ccc3c(c2)S(=O)(=O)c2cccc(C(=O)N4CCN(C5CCCCC5)CC4)c2C3=O)cc1OC	DT40 TDP1 no CPT inconclusive, DT40 TDP1 CPT 18µM
COc1ccc2ccccc2c1CN1CCOc2ccc(CN3CCN(CCO)CC3)cc2C1	DT40 TDP1 no CPT inconclusive (no result: KB-3-1 tox, HT1080 IDH1KD tx, HT1080-NT tox, KB-V1 MDR tox)
CCOc1ccc(C(=O)/C=C/c2cn(CC(O)CN3CCc4ccccc43)c3ccccc23)cc1 (centres undefined)	DT40 TDP1 no CPT 8.2µM, DT40 TDP1 CPT 7.3µM, KB-V1 MDR tox inconclusive (no result: HT1080 IDH1KD tx, HT1080-NT tox)
CCc1ccc(S(=O)(=O)c2cn(C)c3cc(N4CCCCC4C)c(F)cc3c2=O)cc1 (centres undefined)	DT40 TDP1 no CPT 15µM, DT40 TDP1 CPT inconclusive (no result: HT1080 IDH1KD tx, HT1080-NT tox)
Cc1cccc(NS(=O)(=O)c2ccc3c(c2)CCN3C(=O)CCC(=O)O)c1	none
CC(C)OCCCNc1ncnc2c1nc1n2CCCC1	none
Cc1ncc2c(c1CNS(=O)(=O)N(C)C)CCN(C(=O)/C=C/c1ccccc1Cl)C2	DT40 TDP1 no CPT inconclusive (no result: KB-3-1 tox, HT1080 IDH1KD tx, HT1080-NT tox, KB-V1 MDR tox)
